This note sets out measurements from PubChem BioAssay.

Molecules are shown by their SMILES. Where “and” joins values, the source holds several entries; their conditions need not be identical. Equal values may be shown once. Calls of active or inactive are those of the source.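 The calls were made as follows, unless noted: active = at least 20% inhibition of 6-phosphogluconate dehydrogenase activity; inactive = the rest.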

For experiment [1], the target named is 6-phosphogluconate dehydrogenase, decarboxylating (Homo sapiens) (UniProt P52209). Kind of experiment: 6PGD enzyme inhibitors, primary screen, biochemical, human, recombinant enzyme, NADPH absorbance (AID 1159550). Particulars: recombinant 6PGD, NADPH absorbance 341 nm; at 10 µM; stronger effect = higher value.
6-phosphogluconate dehydrogenase, decarboxylating (Homo sapiens), sequence (P52209 whole entry, looked up): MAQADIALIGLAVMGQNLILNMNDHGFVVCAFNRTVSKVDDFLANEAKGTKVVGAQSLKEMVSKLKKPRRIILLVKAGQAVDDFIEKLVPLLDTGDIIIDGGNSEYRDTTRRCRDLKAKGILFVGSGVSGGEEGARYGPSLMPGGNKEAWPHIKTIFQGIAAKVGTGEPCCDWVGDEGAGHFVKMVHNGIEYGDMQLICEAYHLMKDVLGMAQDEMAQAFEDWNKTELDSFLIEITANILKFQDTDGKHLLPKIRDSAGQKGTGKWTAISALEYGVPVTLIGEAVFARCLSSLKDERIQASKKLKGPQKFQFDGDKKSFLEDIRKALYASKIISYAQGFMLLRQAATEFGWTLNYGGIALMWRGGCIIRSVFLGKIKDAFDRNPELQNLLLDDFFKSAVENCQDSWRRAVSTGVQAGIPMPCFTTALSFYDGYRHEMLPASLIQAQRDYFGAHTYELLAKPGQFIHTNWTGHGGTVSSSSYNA
A short description of experiment [2]: differential killing of epithelial or mesenchymal cells, primary screen, imaging, PC-3E GFP, TEM4-18 mCherry, co-culture (AID 1345086;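 active = compounds killing one labelled cell type while sparing the other, by normalised counts and ratio limits, not self-fluorescent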;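 as to all read-outs here: cells exposed to compound for 72 h before imaging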;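 as to red/green cell ratio (normalised): normalised mesenchymal count divided by normalised epithelial count so high means epithelial killing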). The conditions noted are these: imaging cell counts, at 1 µM; for red/green cell ratio (normalised): actives lie on both sides, counts scaled to control wells, 1 = unselective.
The target of experiment [3] is Mitogen-activated protein kinase 7 (Homo sapiens) (UniProt Q13164). Description: ERK5 transactivation activators in reporter cells, primary screen, cell-based, HTS (AID 1508626;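 active = luciferase signal above three times the same-plate solvent-only control wells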;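 also: luciferase driven by Gal4-ERK5 fusion binding five Gal4 sites before minimal TATA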). The conditions noted are these: HeLa Gal4-ERK5 transactivation, 18 h, at 5 µM, stronger effect = higher value.
Mitogen-activated protein kinase 7 (Homo sapiens), sequence (Q13164 whole entry, looked up, the tested form may be a part): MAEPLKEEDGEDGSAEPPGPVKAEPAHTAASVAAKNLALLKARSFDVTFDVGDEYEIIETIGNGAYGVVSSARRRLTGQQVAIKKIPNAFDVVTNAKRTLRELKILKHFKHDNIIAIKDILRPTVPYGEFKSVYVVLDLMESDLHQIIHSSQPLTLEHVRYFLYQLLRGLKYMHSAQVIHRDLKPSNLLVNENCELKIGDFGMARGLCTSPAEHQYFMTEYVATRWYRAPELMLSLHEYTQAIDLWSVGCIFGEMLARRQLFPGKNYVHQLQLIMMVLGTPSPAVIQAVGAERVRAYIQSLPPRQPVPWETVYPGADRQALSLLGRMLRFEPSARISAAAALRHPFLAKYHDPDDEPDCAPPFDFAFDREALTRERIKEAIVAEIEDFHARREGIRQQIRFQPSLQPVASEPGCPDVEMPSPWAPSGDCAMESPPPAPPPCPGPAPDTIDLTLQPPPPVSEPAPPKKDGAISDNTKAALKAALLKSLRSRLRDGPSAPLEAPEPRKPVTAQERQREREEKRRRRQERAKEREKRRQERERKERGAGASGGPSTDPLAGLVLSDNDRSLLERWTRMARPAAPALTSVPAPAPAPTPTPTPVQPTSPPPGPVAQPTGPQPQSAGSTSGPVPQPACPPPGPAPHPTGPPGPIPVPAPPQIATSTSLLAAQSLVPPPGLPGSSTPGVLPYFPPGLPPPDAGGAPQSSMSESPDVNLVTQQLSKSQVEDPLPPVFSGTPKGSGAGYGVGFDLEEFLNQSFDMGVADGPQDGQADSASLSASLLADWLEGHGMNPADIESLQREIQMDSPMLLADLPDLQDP
The mark [4] stands for this setting: measured here: epithelial PC-3E GFP cell survival.
[5] abbreviates: measured here: mesenchymal TEM4-18 mCherry cell survival.

A word on the inhibition: it is the change of the read-out against control, counted positive when it falls. On to `CC(=O)O[C@H]1C[C@@H](OC(C)=O)C(C)(C)C2CC(=O)[C@]3(C)C(CC[C@@]4(C)[C@H](C(=O)O)OC(=O)C5OC543)[C@]21C` (stereo not given in full), for which the inhibition in experiment [1] is 1.04% (inactive). The red/green cell ratio (normalised) in experiment [2] was 1 (inactive). Besides, the normalised cell number in experiment [2] (setting [4]) and in experiment [2] (setting [5]) was 0.99 throughout. In experiment [3], the luciferase signal is 120 AU (inactive).
Regarding `CC(=O)c1c(O)cc(O)cc1O`, the inhibition in experiment [1] is -5.07% (inactive). Besides, in experiment [2], the red/green cell ratio (normalised) is 1.24 (inactive). In addition, the normalised cell number in experiment [2] (setting [4]) is 0.74; in experiment [2] (setting [5]), 0.92. In addition, the luciferase signal in experiment [3] was 44 AU (inactive).
On the same counts, the results for `Cc1cc(O)c(C=O)c(O)c1C(=O)O` are 15% (inactive), 0.84 (inactive), 1.14, 0.95 and 120 AU (inactive).
Regarding `CCC(C)C(NC)C(=O)O` (stereo not given), the inhibition in experiment [1] was -6.91% (inactive). In experiment [2], the red/green cell ratio (normalised) is 1.02 (inactive). The normalised cell number in experiment [2] (setting [4]) was found to be 1.08; in experiment [2] (setting [5]), 1.11. Further, the luciferase signal in experiment [3] is 68 AU (inactive).
For `CC1=CC(=O)C(C(C)C)=CC1=O` the same measures were -9.74% (inactive), 0.97 (inactive), 0.99, 0.96 and 24 AU (inactive).
On the same counts, the results for `O=c1c(-c2cc(O)c(O)c(O)c2)coc2cc(O)c(O)c(O)c12` are 29.2% (active), 0.99 (inactive), 1.01, 1 and 220 AU (active).
On the same counts, the results for `COc1ccc2c(c1)OCc1c-2oc2cc(OC)ccc12` are 2.98% (inactive), 0.82 (inactive), 1.14, 0.93 and 96 AU (inactive).
On to `CC(=O)Oc1cc(OC(C)=O)c2c(c1)O[C@H](c1ccc(OC(C)=O)c(OC(C)=O)c1)[C@H](OC(C)=O)C2`, for which, in experiment [1], the inhibition was 13.2% (inactive) and -3.23% (inactive). For the same molecule, the red/green cell ratio (normalised) in experiment [2] was 0.86 (inactive). The normalised cell number in experiment [2] (setting [4]) turned out to be 1.41; in experiment [2] (setting [5]) it was 1.21. Besides, the luciferase signal in experiment [3] was 48 AU (inactive).
As for `COc1ccc(-c2oc3ccccc3c(=O)c2O)cc1OC`, the inhibition in experiment [1] is 8.6% (inactive). Also, in experiment [2], the red/green cell ratio (normalised) was 0.86 (inactive). Besides, the normalised cell number came to 1.06 in experiment [2] (setting [4]) and 0.91 in experiment [2] (setting [5]). In experiment [3], the luciferase signal was 52 AU (inactive).
On the same counts, the results for `CC(=O)Oc1cc(-c2coc3cc(OC(C)=O)c(OC(C)=O)c(OC(C)=O)c3c2=O)cc(OC(C)=O)c1OC(C)=O` are -14.8% (inactive), 0.88 (inactive), 1.23, 1.08 and 36 AU (inactive).
On the same counts, the results for `CC1=C(/C=C/C(C)=C/C=C/C(C)=C/C=C/C=C(C)/C=C/C=C(C)/C=C/C(=O)[C@]2(C)C[C@@H](O)CC2(C)C)C(C)(C)C[C@H](O)C1` are 1.92% (inactive), 1.16 (inactive), 0.85, 0.98 and 20 AU (inactive).
On to `CC(=O)O[C@H]1CCC2(C)C3=C(CCC2C1(C)C)[C@]1(C)CCC(C(C)CCC=C(C)C)[C@@]1(C)CC3` (stereo not given in full), for which the inhibition in experiment [1] is 12.8% (inactive). In addition, the red/green cell ratio (normalised) in experiment [2] is 0.97 (inactive). Also, the normalised cell number stood at 0.86 in experiment [2] (setting [4]) and 0.83 in experiment [2] (setting [5]). In experiment [3], the luciferase signal was 52 AU (inactive).
On to `CC(C)c1ccc2c(c1)CCC1[C@](C)(CN)CCC[C@]21C` (stereo not given in full), for which the inhibition in experiment [1] is 0.884% (inactive). In addition, the red/green cell ratio (normalised) in experiment [2] was 0.87 (inactive). For the same molecule, the figures for the normalised cell number in experiment [2] (setting [4]) and in experiment [2] (setting [5]) were 0.95 and 0.83, respectively. Moreover, the luciferase signal in experiment [3] was 48 AU (inactive).
For `C=C1CCC2C(CC2(C)C)C(=O)CCC1O` (stereo not given) the same measures were 28.4% (active), 1.02 (inactive), 0.93, 0.96 and 132 AU (inactive).
For `C=CC(C1=CC(=O)C(OC)=CC1=O)c1ccccc1` (stereo not given) the same measures were -2.35% (inactive), 1.14 (inactive), 0.95, 1.08 and 60 AU (inactive).
On the same counts, the results for `OC[C@H]1O[C@@H](n2cnc3c(NCc4ccco4)ncnc32)[C@H](O)[C@@H]1O` are 3.79% (inactive), 1.48 (inactive), 0.37, 0.55 and 40 AU (inactive).
As to `C=CC(C1=CC(=O)C(OC)=CC1=O)c1ccc(OC)cc1` (stereo not given), the inhibition in experiment [1] was 9.18% (inactive). Further, the red/green cell ratio (normalised) in experiment [2] was 0.93 (inactive). In addition, the normalised cell number amounted to 1.1 in experiment [2] (setting [4]) and 1.03 in experiment [2] (setting [5]). For the same molecule, the luciferase signal in experiment [3] is 36 AU (inactive).
For `COc1ccc(-c2coc3cc(O)ccc3c2=O)c(O)c1O` the same measures were 9.58% (inactive), 0.97 (inactive), 0.83, 0.8 and 16 AU (inactive).
For `CCCCCc1c2c(cc(O)c1C(=O)O)OC(=O)c1c(cc(OC)cc1C(=O)CCCC)O2`, in experiment [1], the inhibition is 4.81% (inactive). Further, in experiment [2], the red/green cell ratio (normalised) is 0.98 (inactive). Also, the normalised cell number in experiment [2] (setting [4]) is 1.07; in experiment [2] (setting [5]), 1.05. The luciferase signal in experiment [3] was 48 AU (inactive).
On the same counts, the results for `CCCCCC1C(=O)CCC1CC(=O)O` (stereo not given) are -5.33% (inactive), 0.91 (inactive), 0.07, 0.07 and 56 AU (inactive).
Turning to `COc1cc(C)c(C(=O)Oc2cc(C)c(C(=O)O)c(O)c2C)c(OC)c1C`, the inhibition in experiment [1] was 17.4% (inactive). The red/green cell ratio (normalised) in experiment [2] is 1.11 (inactive). In addition, the normalised cell number in experiment [2] (setting [4]) is 0.88; in experiment [2] (setting [5]), 0.98. For the same molecule, the luciferase signal in experiment [3] is 92 AU (inactive).
Consider `Oc1cc(O)c2c(c1)O[C@H](c1cc(O)c(O)c(O)c1)[C@H](O)C2`, for which the inhibition in experiment [1] is -13.7% (inactive). Also, the red/green cell ratio (normalised) in experiment [2] was 1.12 (inactive). The normalised cell number in experiment [2] (setting [4]) was 0.76; in experiment [2] (setting [5]) it was 0.85. The luciferase signal in experiment [3] was 172 AU (inactive).
On the same counts, the results for `C=CCCCCCCCCCCCC(O)CC(O)COC(C)=O` (stereo not given) (tested in a mixture with another compound) are 4.12% (inactive), 0.92 (inactive), 1, 0.92 and 36 AU (inactive).
